In PubChem BioAssay (Tox21):
Unmarked numbers belong to inactive results. Active and inactive are the calls of the source. Calls come from the whole dose curve; as a rule, active = well fitted curve in the direction sought with a large enough effect in the repeat runs; inconclusive = weak or mixed curves; inactive = flat fitted curve, though single readings scatter.

Test: qHTS assay to test for compound auto fluorescence at 590 nm (red) in HepG2 cell free culture (AID 720684)
Settings: cell-free medium autofluorescence, red 540/590 nm; series mostly up to 91.3 µM
Method in brief: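 No cells present: MEM + 10% FBS only. Compound pinned in, red label read (540/590 nm). Activity = fluorescence equivalent to Rose Bengal sodium.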
% is set by controls: 0 for no effect and ±100 for the full control effect.

Row | Structure (SMILES) | outcome | fluorescence, % of Rose Bengal
1 | NCCCN1CCN(CCCN)CC1 | inactive | –
2 | CCCOCCC | inactive | –
3 | CCCCNC(=S)NCCCC | inactive | –
4 | OCCN(CCO)CCN(CCO)CCO | inactive | –
5 | CC(C)C1=CC2=CC[C@@H]3[C@](C)(CCC[C@@]3(C)C(=O)O)[C@H]2CC1 | inactive | –
6 | NC/C=C/C(=O)O | inactive | –
7 | COc1ccccc1N1CCN(CCCNc2cc(=O)n(C)c(=O)n2C)CC1 | inactive | –
8 | CCN1CC(CCN2CCOCC2)C(c2ccccc2)(c2ccccc2)C1=O (stereo not given) | inactive | –
9 | C[C@@H]1CN(c2c(F)c(N)c3c(=O)c(C(=O)O)cn(C4CC4)c3c2F)C[C@H](C)N1 | inactive | –
10 | CCOC(=O)c1ccccc1O | inactive | –
11 | CC(=O)N[C@@H](CC(C)C)C(=O)O | inactive | –
12 | CC(C)CC(=O)OCc1ccccc1 | inactive | –
13 | CC/C=C\CCOC(=O)CCCCC | inactive | –
14 | Cc1ccc(C=O)s1 | inactive | –
15 | FC(F)(F)C(Cl)(Cl)Cl | inactive | –
16 | CN(C)Cc1ccccc1 | inactive | –
17 | CC(C)c1ccccc1 | inactive | –
18 | O=Cc1ccc(F)c(Br)c1 | inactive | –

Row | Structure (SMILES) | outcome | fluorescence, % of Rose Bengal
19 | CCOC(=O)C(Br)c1ccccc1 (stereo not given) | inactive | –
20 | CCCC1CCC(=O)O1 (stereo not given) | inactive | –
21 | CN1CCN(c2c(F)cc3c(=O)c(C(=O)O)cn4c3c2SCC4)CC1 | inactive | –
22 | O=c1[nH]cnc2c1ncn2[C@@H]1O[C@H](CO)[C@@H](O)[C@H]1O | inactive | –
23 | CCOC(=O)[C@H](CCc1ccccc1)N[C@@H](C)C(=O)N1Cc2cc(OC)c(OC)cc2C[C@H]1C(=O)O | inactive | –
24 | CC(C)C(=O)OC/C=C/c1ccccc1 | inactive | –
25 | COc1nc(C)nc(NC(=O)NS(=O)(=O)c2ccccc2OCCCl)n1 | inactive | –
26 | FC(F)(F)c1ccccc1 | inactive | –
27 | Cc1c(C(=O)NCCO)[n+](=O)c2ccccc2n1[O-] | inactive | –
28 | CCCCc1ccc2nc(NC(=O)OC)[nH]c2c1 | – | 0.0227% [at 18.6 µM]
29 | NC(=O)Cc1cccc(C(=O)c2ccccc2)c1N | inactive | –
30 | Nc1cccc(S(=O)(=O)O)c1 | inactive | –
31 | COC(=O)c1ccc(OC)cc1 | inactive | –
32 | COc1cc(C)ccc1C(C)C | inactive | –
33 | C=Cc1ccccc1 | inactive | –
34 | Cc1cc(S(=O)(=O)O)c(N)cc1Cl | inactive | –
35 | O=C(O)c1cccc(Cl)c1Cl | inactive | –

Test: qHTS assay to test for compound auto fluorescence at 460 nm (blue) in HepG2 cell free culture (AID 720685)
Settings: Cell-free culture medium, blue autofluorescence 405/460 nm; series mostly up to 91.3 µM
Method in brief: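 Cell-free plates of MEM plus 10% FBS received 23 nL compound or DMSO vehicle; blue-channel (405/460 nm) intensity scored against triamterene as reference fluorophore.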

Row | Structure (SMILES) | outcome | fluorescence, % of fluorescent control
36 | NCCCN1CCN(CCCN)CC1 | inactive | –
37 | CCCOCCC | inactive | –
38 | CCCCNC(=S)NCCCC | inactive | –
39 | OCCN(CCO)CCN(CCO)CCO | inactive | –
40 | CC(C)C1=CC2=CC[C@@H]3[C@](C)(CCC[C@@]3(C)C(=O)O)[C@H]2CC1 | inactive | –
41 | NC/C=C/C(=O)O | inactive | –
42 | COc1ccccc1N1CCN(CCCNc2cc(=O)n(C)c(=O)n2C)CC1 | inactive | –
43 | CCN1CC(CCN2CCOCC2)C(c2ccccc2)(c2ccccc2)C1=O (stereo not given) | inactive | –
44 | C[C@@H]1CN(c2c(F)c(N)c3c(=O)c(C(=O)O)cn(C4CC4)c3c2F)C[C@H](C)N1 | inactive | –
45 | CCOC(=O)c1ccccc1O | inactive | –
46 | CC(=O)N[C@@H](CC(C)C)C(=O)O | inactive | –
47 | CC(C)CC(=O)OCc1ccccc1 | inactive | –
48 | CC/C=C\CCOC(=O)CCCCC | inactive | –
49 | Cc1ccc(C=O)s1 | inactive | –
50 | FC(F)(F)C(Cl)(Cl)Cl | inactive | –
51 | CN(C)Cc1ccccc1 | inactive | –
52 | CC(C)c1ccccc1 | inactive | –
53 | O=Cc1ccc(F)c(Br)c1 | inactive | –

Row | Structure (SMILES) | outcome | fluorescence, % of fluorescent control
54 | CCOC(=O)C(Br)c1ccccc1 (stereo not given) | inactive | –
55 | CCCC1CCC(=O)O1 (stereo not given) | inactive | –
56 | CN1CCN(c2c(F)cc3c(=O)c(C(=O)O)cn4c3c2SCC4)CC1 | inactive | –
57 | O=c1[nH]cnc2c1ncn2[C@@H]1O[C@H](CO)[C@@H](O)[C@H]1O | inactive | –
58 | CCOC(=O)[C@H](CCc1ccccc1)N[C@@H](C)C(=O)N1Cc2cc(OC)c(OC)cc2C[C@H]1C(=O)O | inactive | –
59 | CC(C)C(=O)OC/C=C/c1ccccc1 | inactive | –
60 | COc1nc(C)nc(NC(=O)NS(=O)(=O)c2ccccc2OCCCl)n1 | inactive | –
61 | FC(F)(F)c1ccccc1 | inactive | –
62 | Cc1c(C(=O)NCCO)[n+](=O)c2ccccc2n1[O-] | inactive | –
63 | CCCCc1ccc2nc(NC(=O)OC)[nH]c2c1 | – | -0.0558% [at 18.6 µM]
64 | NC(=O)Cc1cccc(C(=O)c2ccccc2)c1N | inactive | –
65 | Nc1cccc(S(=O)(=O)O)c1 | inactive | –
66 | COC(=O)c1ccc(OC)cc1 | inactive | –
67 | COc1cc(C)ccc1C(C)C | inactive | –
68 | C=Cc1ccccc1 | inactive | –
69 | Cc1cc(S(=O)(=O)O)c(N)cc1Cl | inactive | –
70 | O=C(O)c1cccc(Cl)c1Cl | inactive | –
